FLuc inh – Firefly luciferase inhibition profiling of diverse chemical library using quantitative high-throughput screening; Luciferin 4-monooxygenase (Photinus pyralis), P08659; purified P. pyralis luciferase, luminescence, biochemical; Potency, µM (series often up to 115 µM), hits mostly inhibitors; 76,000 tested, 2.5% active; AID 1347043, 2019; further: nearly all actives have a fitted effect of over 65% in size
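Purified 10nM P. pyralis luciferase with 10uM D-luciferin and 10uM ATP in 50mM Tris acetate pH 7.5, 10mM Mg acetate, 0.01% Tween-20, 0.05% BSA. qHTS titration; luminescence read by CCD imager.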
HEK293 tox – Cytotoxic Profiling in HEK 293 Cell Line of Diverse Libraries Using Quantitative High-Throughput Screening; HEK 293 viability, ATP luminescence (CellTiter-Glo), 48-72 h; Potency, µM (top dose mostly 115 µM), hits mostly inhibitors; 94,000 tested, 6.6% active; further: nearly all actives have a fitted effect of over 60% in size
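250 HEK 293 cells/well; compound by pintool; incubated 48 or 72 hr at 37 degree Celsius; CellTiter-Glo added, 10 min RT, luminescence imaged.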
NPR1 antag – Natriuretic polypeptide receptor (hNpr1) antagonism - Primary qHTS; HEK293 hNpr1 GloSensor cGMP, ANP-stimulated luminescence; 76,000 tested, 1.6% active; Atrial natriuretic peptide receptor 1 (Homo sapiens), P16066; Potency, µM (highest dose often 46.3 µM), hits mostly inhibitors; calls by dose curve; further: nearly all actives have a fitted effect of over 60% in size
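HEK293 cells stably expressing human Npr1 and cGMP GloSensor pGS-40F, loaded 2 h with 2% GloSensor reagent, given compound 30 min at room temperature. Luminescence read before and 20 min after 0.1 nM hNppA.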
3T3 cytotox – Cytotoxic Profiling in NIH 3T3 Cell Line of Diverse Libraries Using Quantitative High-Throughput Screening; NIH 3T3 viability, CellTiter-Glo ATP luminescence, 48-72 h; Potency, µM (titrated, usually from 96.7 µM), most hits filed as inhibitors; 94,000 tested, 4.3% active; AID 1345082, 2018; further: nearly all actives have a fitted effect of over 55% in size
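Cytotoxicity was measured by CellTiter-Glo ATP luminescence after 48 or 72 h compound exposure at 37 °C. Mouse NIH 3T3 fibroblasts were seeded at 400 cells/well and dosed by 23 nL pin transfer.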
Numbers stand for hits; i = inactive; ? = inconclusive; nt = not tested or not shown. The list is not random: actives were taken first. Their share in the collection is about 11%. Unless noted, the call rests on the fitted dose curve; in most records, active means well fitted curve in the direction sought with a large enough effect; inconclusive means small, poorly fitted or top-dose-only effect, or another doubt; inactive means no such curve, though single readings can be large; an effect the other way counts as inactive or inconclusive.

SMILES | FLuc inh | HEK293 tox | NPR1 antag | 3T3 cytotox
Cn1ncc2c(C(=O)NCc3cccs3)cc(-c3ccccc3F)nc21 | nt | ? | nt | i
Cc1nn(-c2ccccc2)c2c1C(C)N(C1CCCN(C(=O)C(C)(C)C)C1)C2=O (stereo unspecified) | nt | i | nt | i
O=C(NC1CCCN(c2cc(-c3ccc(F)cc3)[nH]n2)C1)c1ccc2cc[nH]c2c1 (stereo unspecified) | 28.2µM | 35.5µM | i | 35.5µM
O=C(NC1CCCCCC1)c1nc2sccn2c1-c1ccc(C(F)(F)F)cc1 | nt | 39.8µM | nt | 25.1µM
CN(C)c1cccc(-c2cnc(Nc3ccc4c(c3)OCCO4)c3c2CCO3)c1 | 3.5µM | ? | ? | i
CC1=C[C@@H](CNC(=O)C(C)C)[C@H](C(C)C)C[C@H]1Cc1nc2ncccc2[nH]1 | i | i | i | ?
COc1cccc(-c2ccc(C(=O)N3CCC(C(=O)N4CCOCC4)CC3)cc2)c1 | nt | i | nt | i
COc1ccc(C(=O)NC[C@H]2Cn3c(-c4ccc(Cl)cc4)cnc3CO2)cc1 | ? | 100µM | ? | ?
O=C(NC1CCC1)c1ccc2c(c1)C1(CCN(CC3CC3)C1)CN2Cc1ccccc1 (stereo unspecified) | i | 56µM | i | ?
O=Cc1ccccc1-c1cnc2ccccc2c1 | nt | i | nt | 79.4µM
CN(C)c1ccc(CN2CCNc3cnc(-c4ccccc4)cc3C2)cc1 | i | 100µM | i | ?
CC(=O)Nc1ccccc1-c1cn(C)c(=O)n2cc(COc3ccc(Cl)cc3)nc12 | i | ? | i | 100µM
COc1cncc(Nc2ncc(-c3cccc(N(C)C)c3)c3c2OCC3)c1 | i | i | i | ?
CC(C)NC(=O)CCC1CCN(C(=O)c2ccccc2F)CC1 | 39.8µM | i | i | i
CN1C[C@@H](NS(=O)(=O)c2ccccc2)C[C@H]1c1nc(-c2ccc(F)cc2)no1 | ? | 100µM | i | ?
CN1CCN(c2ccc(-c3cc4c(ccn4C)c(C(=O)NCC4CCOCC4)n3)cc2)CC1 | 35.5µM | ? | i | 20µM
Cc1cn2nc(C(=O)NCc3ccccc3F)cc2c(N(C)Cc2ccccc2)n1 | i | ? | i | ?
O=C(NCc1ccccc1)c1ccc2nnc(C3CCCC3)n2c1 | nt | i | nt | 79µM
O=C(c1ccc2cc[nH]c2c1)N1CCC2(CC1)N=C(c1ccccc1)NO2 | 28µM | ? | i | i
Cc1ccsc1CN1CCOc2cc([S+](=O)([O-])Nc3ccccc3)ccc2C1 | i | 63µM | ? | 45µM
O=C(CCC1CCCN(S(=O)(=O)c2ccccc2F)C1)NC1CCCCC1 (stereo unspecified) | i | 31.6µM | ? | i
COc1ccc(CCc2nc3nccc(-c4ccc5c(c4)OCCCO5)n3n2)cc1OC | ? | 44.7µM | i | ?
COc1ccc2c(c1)CN(C1CC1)C(=O)CCN2C(=O)C1CCC1 | nt | i | nt | ?
COc1ccc(-c2ccc3c(c2)C(=O)N2CC[C@H](NC(=O)C4CCCC4)[C@H]2C(=O)N3)cc1 | 22µM | i | i | ?
O=C(Nc1cccs1)N1CCNc2cnc(Nc3cccc(F)c3)nc2C1 | i | ? | i | ?
SMILES | FLuc inh | HEK293 tox | NPR1 antag | 3T3 cytotox
COC(=O)[C@@H]1Cc2ncn(Cc3ccc(OC)cc3)c2CN1Cc1ccc(F)cc1 | i | 63.1µM | ? | ?
O=C1CCN(S(=O)(=O)c2ccccc2)CCCN(Cc2ccccc2)CCN1 | i | i | i | i
CCCCn1c(=O)c(C(=O)N2CCN(C(=O)c3ccccc3Cl)CC2)nc2cccnc21 | nt | i | nt | i
COCc1ccc2c(c1)c(OC(C)(C)C(=O)NCCN1CCOCC1)nn2Cc1ccccc1 | i | ? | i | ?
COc1ccc(Cc2nc3nccc(-c4ccc(OC)cc4)n3n2)cc1 | i | ? | i | i
COc1ccc(CC(=O)Nc2ccc3ncnc(N4CCCCC4)c3c2)c(Cl)c1 | i | ? | i | ?
COc1ccc(CC(=O)NC2CCN(C(=O)c3ccc(-c4cccc(OC)c4)cc3)CC2)cc1 | nt | 44.7µM | nt | 35.5µM
Cc1ccc2nc(CO[C@H]3CN(Cc4ccc(Cl)cc4)C[C@H]3F)[nH]c2c1 | i | 89µM | ? | ?
Cc1nc2c(c(-c3ccc(O)cc3)n1)CN(C(=O)C1CC1)CC2 | i | i | i | i
Cc1noc(C)c1[S+](=O)([O-])NCCNC(=O)c1ccc(-c2cccc(C(F)(F)F)c2)cc1 | nt | ? | nt | 35.5µM
CC(c1nccs1)N(C)C(=O)c1csc2nc(-c3ccccc3Cl)cn12 (stereo unspecified) | ? | 22µM | i | 50µM
O=C(NCc1cccc(F)c1)C1CCCN(c2nccc(Nc3ccccc3F)n2)C1 (stereo unspecified) | nt | ? | nt | 28µM
COC(=O)[C@@H]1Cc2c([nH]c3ccccc23)[C@@H]2C[C@@H](NCCCn3ccnc3)C[C@@H](c3ccc(F)c(F)c3)N12 | i | 25µM | i | 28µM
CCOc1ccccc1-c1noc(-c2nc(CC)no2)n1 | i | ? | i | i
O=C(Cn1cccc1-c1nc(-c2ccccc2)no1)Nc1ccc(F)cc1 | i | ? | i | i
c1ccc(CCN2CCNc3cc(Nc4ccc(N5CCOCC5)cc4)ncc3C2)cc1 | i | 50.1µM | i | 35.5µM
Cc1cccc(-c2noc([C@@H]3Cc4nc[nH]c4CN3C(=O)Nc3cccc(C#N)c3)n2)c1 | 35µM | 89µM | i | 63µM
O=C(CN1CCCc2nc(-c3ccncc3)ncc2C1=O)NCc1cc(F)ccc1F | i | ? | ? | ?
COc1ccc(C(=O)NCCn2ccn3nc(-c4cc(C)ccc4C)cc3c2=O)c(OC)c1 | i | 39.8µM | i | ?
CC(C)CN1C(=O)CCc2cc(NC(=O)c3ccc(N(C)C)cc3)ccc21 | ? | 28.2µM | i | ?
COc1cccc2c1OCC(CNC(=O)c1ccccc1N1CCCC1)C2 (stereo unspecified) | i | 89.1µM | i | i
COc1ccc(-c2cc(-c3cccc(CO)c3)cn3cncc23)cn1 | i | ? | i | 40µM
O=C(NCc1ccc(Cl)cc1)c1c(OCC2CC2)cc(=O)n2c1CCOCC2 | nt | i | nt | i
Fc1ccc(-c2nnc3ccc(Nc4ccc(N5CCOCC5)cc4)nn23)nc1 | i | ? | i | ?
O=C(c1ccc2nnc(C3CCCC3)n2c1)N1CCOCC1 | nt | i | nt | i
SMILES | FLuc inh | HEK293 tox | NPR1 antag | 3T3 cytotox
Cc1cnc(C)n1C1CCN(C(=O)CCC2CCCC2)CC1 | nt | i | nt | i
OCC1(Cc2ccccc2)CCCN(Cc2cnn(-c3cccc(Cl)c3)c2)C1 (stereo unspecified) | i | 79µM | i | 79µM
Cc1ccc(CN2CC(Oc3ccccc3C(=O)N3CCOCC3)C2)cc1C | i | 45µM | i | ?
O=C(c1ccccc1)N1C[C@@H]2C[C@H](C1)c1ccc(NS(=O)(=O)c3cccc(F)c3)c(=O)n1C2 | i | i | i | i
COCCN1CCC(N2CCN(S(=O)(=O)c3cccc(Cl)c3)CC2)C1=O (stereo unspecified) | i | i | i | i
COc1ccccc1Nc1ccnc(N2CCC[C@H]2C(=O)NCCc2ccccc2F)n1 | nt | ? | nt | i
CC(C)Oc1ccc(CN2C(=O)C3(CCOCC3)CC2c2nnnn2C(C)(C)C)cc1 (stereo unspecified) | i | i | i | i

Screening results as filed in PubChem.
